These results are taken from PubChem BioAssay (Tox21).

Values joined by “and” are separate entries in the source; they are usually repeats but may differ in a detail not shown here. Identical values can stand only once. Records with an inconclusive call do not appear. More than one record can exist for a structure, and the calls need not agree. Active and inactive are the calls of the source. Unless noted, the call rests on the fitted dose curve; in most records, active means well fitted curve in the direction sought with a large enough effect in the repeat runs; inconclusive means weak or mixed curves; inactive means no such curve, though single readings can be large; an effect the other way counts as inactive or inconclusive.

Assay [1] can be described thus: qHTS assay to identify small molecule agonists of the vitamin D receptor (VDR) signaling pathway - cell viability counter screen (AID 743224). Further: series mostly up to about 63 µM; nearly all actives have a fitted effect of over 50% in size. The essentials:
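Here cell health was gauged by luminescent ATP detection (CellTiter-Glo, 30 min RT) in VDR-bla cells that had been incubated with test compounds for 16 h at 37C and 5% CO2.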
A general note: Quantitative high-throughput screening tests each substance at several concentrations.

Assay [2] can be described thus: qHTS assay to identify small molecule antagonists of the vitamin D receptor (VDR) signaling pathway - cell viability counter screen (AID 743225). Further: nearly all actives have a fitted effect of over 50% in size. The essentials: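 Cells (VDR-UAS-bla HEK 293T) are plated, rested 4 h at 37C, dosed with compound and 3 nM final 1-alpha,25-dihydroxy vitamin D3, and incubated 16 h. Viability is taken from CellTiter-Glo luminescence in the reporter wells.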

A short description of assay [3]: qHTS assay to identify small molecule agonists of the NFkB signaling pathway - cell viability counter screen (AID 1159515; calls by dose curve; further: series mostly up to about 61 µM; nearly all actives have a fitted effect of over 55% in size). The essentials: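 5 hr compound treatment of NFkB-bla ME-180 cells (2,000/well, seeded overnight beforehand), followed by reporter substrate for 1.5 hr. CellTiter-Glo added afterward; luminescence after 30 min RT.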
Assay [4] in a line: qHTS assay to identify small molecule agonists of the endoplasmic reticulum stress response signaling pathway - cell viability counter screen (AID 1159517; calls by dose curve;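 further: HeLa cells carrying an ER stress response element beta-lactamase reporter; series mostly up to about 61 µM; nearly all actives have a fitted effect of over 50% in size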). The essentials:
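ESRE-bla HeLa cells, 1,500 per well, seeded overnight then treated with compounds for 5 hr at 37 C. After the beta-lactamase read, viability in the same wells is measured by CellTiter-Glo luminescence after 30 min at room temperature.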

A short description of assay [5]: qHTS assay to identify small molecule antagonists of the retinoid-related orphan receptor gamma (ROR-gamma) signaling pathway - cell viability counter screen (AID 1159520). Further: nearly all actives have a fitted effect of over 50% in size. In a few lines: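 Tet-on ROR gamma CHO cells were given compounds for 2 hr, then doxycycline hyclate at 1 uM final, and incubated 16 hr at 37 C. Viability was measured as ATP content by CellTiter-Glo luminescence.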

Assay [6] concerns the target Nuclear receptor ROR-gamma (Homo sapiens) (UniProt P51449). The assay is described as follows: qHTS assay to identify small molecule antagonists of the retinoid-related orphan receptor gamma (ROR-gamma) signaling pathway (AID 1159521). The essentials:
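RORγ antagonism is scored from reduced reporter luminescence in Tet-on CHO cells. Induction used 1 uM final doxycycline hyclate for 16 h at 37 C, following a 2 h compound exposure.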

Assay [7] in a line: qHTS assay to identify small molecule agonists of the AP-1 signaling pathway - cell viability counter screen (AID 1159525; calls by dose curve; further: nearly all actives have a fitted effect of over 55% in size). The essentials: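 AP-1-bla ME-180 cells in Opti-MEM with 0.5% dialyzed FBS, compound exposure 5 h at 37 C in 15-point titration. Viability read in the same wells as ATP content by CellTiter-Glo luminescence, normalised to tetra-n-octylammonium bromide and DMSO controls.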

A short description of assay [8]: qHTS assay to identify small molecule agonists of the AP-1 signaling pathway (AID 1159526; calls by dose curve).
The target of assay [9] is Retinoic acid receptor RXR-alpha (Homo sapiens) (UniProt P19793). The assay is described as follows: qHTS assay to identify small molecule agonists of the RXR signaling pathway (AID 1159527; calls by dose curve; further: nearly all actives have a fitted effect of over 35% in size; further: potency means the concentration at half of the fitted maximal effect). In a few lines: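 qHTS of the Tox21 10K library in GeneBLAzer RXR-alpha HEK 293T cells carrying a beta-lactamase reporter […]; 16 hr treatment, 9-cis retinoic acid as agonist control, FRET read-out.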
Chain of Retinoic acid receptor RXR-alpha (Homo sapiens) (P19793 whole entry, looked up): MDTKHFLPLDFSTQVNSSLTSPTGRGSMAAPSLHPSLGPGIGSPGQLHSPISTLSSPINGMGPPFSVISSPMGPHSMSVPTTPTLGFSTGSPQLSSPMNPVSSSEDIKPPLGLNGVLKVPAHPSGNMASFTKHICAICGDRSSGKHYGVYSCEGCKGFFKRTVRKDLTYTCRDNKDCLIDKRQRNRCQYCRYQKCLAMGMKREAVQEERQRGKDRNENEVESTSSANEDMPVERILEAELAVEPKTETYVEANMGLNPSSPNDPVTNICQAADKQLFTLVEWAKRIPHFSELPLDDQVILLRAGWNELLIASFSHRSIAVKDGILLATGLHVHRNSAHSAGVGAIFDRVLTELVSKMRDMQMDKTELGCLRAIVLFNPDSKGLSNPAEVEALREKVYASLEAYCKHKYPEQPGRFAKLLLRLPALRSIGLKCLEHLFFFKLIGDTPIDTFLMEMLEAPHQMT

Assay [10] is described as follows: qHTS assay to identify small molecule agonists of the RXR signaling pathway - cell viability counter screen (AID 1159529). In a few lines: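 Cell viability is measured by CellTiter-Glo luminescence, 30 min at room temperature, in wells already read for beta-lactamase. Engineered HEK 293T cells (RXR-alpha-UAS-bla) are dosed 16 hr at 37 C. Tetraoctyl ammonium bromide serves as positive control.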

Assay [11] in a line: qHTS assay to identify small molecule antagonists of the retinoid acid receptor (RAR) signaling pathway - cell viability counter screen (AID 1159551). Further: nearly all actives have a fitted effect of over 35% in size. The essentials: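 Seed C3RL4 cells; next day add compound, then retinol to 1 uM final; incubate 6 h at 37 C; add CellTiter-Glo; read luminescence after 30 min at RT.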
Assay [12] in a line: qHTS assay to identify small molecule antagonists of the retinoic acid receptor (RAR) signaling pathway (AID 1159552; further: nearly all actives have a fitted effect of over 50% in size). In a few lines:
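Quantitative HTS in C3RL4 RARE-luciferase reporter cells. Compounds were added with 1 uM (final) retinol; luminescence was read after 6 hr.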

Assay [13] in a line: qHTS assay to identify small molecule agonists of the retinoic acid receptor (RAR) signaling pathway (AID 1159553). The essentials:
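Activation of retinol signaling was monitored via a RARE luciferase reporter in C3RL4 cells. After 6 hr compound treatment at 37 C, detection reagent was added for 30 min at room temperature before luminescence reading.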

Assay [14] can be described thus: qHTS assay to identify small molecule antagonists of the estrogen related receptor (ERR) signaling pathway - cell viability counter screen (AID 1224818).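 Further: series mostly up to about 46 µM; viability measured after 17.5 h of compound exposure.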 The essentials: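 In the same ERR cell assay, compound-treated wells (17.5 h, 37 C) were multiplexed with a fluorogenic viability reagent, CellTiter-Fluor, read after 30 min to flag cytotoxic substances.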
Assay [15] in a line: qHTS assay to identify small molecule agonists of the estrogen related receptor (ERR) signaling pathway (AID 1224820). The essentials: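 Cells: ERR line from NTP, 2,000/well. Pre-incubation 6 h, 37 C/5% CO2. Compound (DMSO) pin transfer, 18 h 37 C. One-Glo, 30 min RT, luminescence.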
Assay [16] has as its system estrogen-related receptor alpha (ERRalpha) with PGC-1alpha coactivator, human. As to the kind of experiment: qHTS assay to identify small molecule antagonists of the estrogen related receptor signaling pathway with the pleiotropic PPARgamma coactivator (PGC) (AID 1224821; calls by dose curve). In a few lines: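 Luminescent read-out (One-Glo, 30 min at room temperature) following 18 h treatment of PGC/ERR cells at 37 C with compounds delivered in DMSO. Cells had settled 6 h at 37 C/5% CO2 before dosing.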

Assay [17] in a line: qHTS assay to identify small molecule antagonists of the estrogen related receptor signaling pathway with the pleiotropic PPARgamma coactivator (PGC) cell viability counter screen (AID 1224822; further: series mostly up to about 46 µM). In a few lines: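 Compounds in DMSO, with positive and negative controls, were applied to PGC/ERR cells (2,000/well) and left 17.5 h at 37 C before CellTiter-Fluor detection.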

Assay [18] is described as follows: qHTS assay to identify small molecule agonists of the estrogen related receptor signaling pathway with the pleiotropic PPARgamma coactivator (PGC) (AID 1224823). The essentials:
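Steps: plate PGC/ERR cells at 2,000 cells/well; incubate 6 h, 37 C/5% CO2; pin-transfer compounds (DMSO); incubate 18 h, 37 C; add One-Glo; 30 min RT; read luminescence.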

Assay [19] in a line: qHTS assay to identify small molecule agonists of the endoplasmic reticulum stress response signaling pathway (AID 1159516; active means well fitted activation curve with a large enough effect in the signal ratio in the repeat runs, not every such curve was filed as active; the % refers to the signal ratio). In a few lines:
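Reporter HeLa cells (ESRE-beta-lactamase) underwent 5 hr compound incubation at 37 C and 5% CO2 in quantitative HTS format. Detection followed 2 hr of FRET substrate loading at room temperature.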

`Nc1c2c(nc3ccccc13)CCCC2`: the Potency result in assay [1], in assay [2], in assay [3], in assay [4], in assay [5] and in [6] was “inactive” throughout. The Potency result in assay [7], in assay [8], in [9], in assay [10], in [11] and in [12] was “inactive” throughout. Also, the Potency result in [13] and in [17] was “inactive” each time. Moreover, the molecule was called inactive in assay [14], in assay [15], in assay [16] and in assay [18].

`CC12CCC(CC1)C(C)(C)O2`: the Potency result in assay [1], in assay [2], in assay [19], in assay [4], in [5] and in assay [6] was “inactive” each time. Also, the Potency result in assay [7], in assay [8], in assay [9], in assay [10], in assay [11] and in [12] was “inactive” each time. Besides, in assay [13], the Potency entry is “inactive”.

Take `Cc1cccc(C)c1`: the Potency entry in [1], in assay [2], in assay [3], in assay [19], in [4] and in [5] was “inactive” throughout. Moreover, the Potency entry in assay [6], in assay [7], in [8], in assay [9], in assay [10] and in assay [11] was “inactive” throughout.

Take `CN1CCC[C@H]1c1cccnc1`: the Potency result in assay [1], in assay [2], in [3], in [19], in assay [4] and in assay [5] was “inactive” in each case. The Potency entry in [6], in assay [7], in [8], in assay [9], in assay [10] and in assay [11] was “inactive” throughout.

With `C=CCc1ccc(O)c(OC)c1`, the Potency result in assay [1], in [2], in assay [19], in assay [4], in [5] and in assay [6] was “inactive” in each case. For the same molecule, the Potency result in assay [7], in assay [8], in [9], in assay [10], in assay [11] and in [12] was “inactive” throughout. Also, the Potency result in assay [13] is “inactive”.

On to `CS(=O)(=O)OCCCCOS(C)(=O)=O`, for which the Potency result in [1], in [2], in assay [19], in assay [4], in assay [5] and in [6] was “inactive” each time. Besides, the Potency entry in [7], in assay [8], in [10], in [11], in assay [12] and in [13] was “inactive” in each case. Further, the Potency entry in [9] was “inactive and 17.4 µM (active)”.

In the case of `Oc1ccccc1`, the Potency result in assay [1], in assay [2], in assay [19], in assay [4], in assay [5] and in assay [6] was “inactive” throughout. In addition, the Potency entry in assay [7], in assay [8], in assay [10], in assay [11], in assay [12] and in assay [13] was “inactive” in each case. Besides, the Potency result in assay [9] is “inactive and 11 µM (active)”.

As for `Cc1ncc([N+](=O)[O-])n1C`, the Potency result in assay [1], in assay [2], in [3], in [19], in [4] and in [5] was “inactive” each time. Also, the Potency result in assay [7], in [8], in [9], in assay [10] and in [11] was “inactive” each time.
